# Measurements as given in the supplement of paper PMC6555819.
# Tested on: PPARg:RXRa 30nM:10nM, anti-RXR (NR concentration 30 nM, RXRa partner concentration 10 nM)
# Assay: PBM binding z-score (relative to random genomic background probes); higher = stronger binding; sequences stand for … in GC…GCGATTGACAGCGTAGAATGAAGG
# How it was run: (§1)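 Binding z-scores take random background probes as their reference. They come from custom Agilent 4×180K protein-binding microarrays incubated 1 h with ligand-free nuclear receptor dimers, with antibodies against each partner (one per run) detecting binding. Scanned fluorescence was regression-normalized.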
row,Sequence,PBM binding z-score
1,ACAGACAGGTGAGTGAAGCTAACTCAGCTGGACG,-0.443
2,ATCTCTAGGTAACAAAGTTCAGTGAATGCCGAAC,1.01
3,ACTATTAGTAGAGACGAGGGCAACCGATAGGTTG,0.245
4,GCAGACAGGTGAAACGCCGGTAACTCAGGGTGGC,-0.502
5,ATCTCTAGGTAAGACTCAGTTCACTGAAGAACGC,0.222
6,CGTCCAAGGTCAATGCTATGTCAGTGAAAGCATT,1.02
7,CGTCCAAGGTCATAGGAGGTCAGTGAAGACAGAT,2.12
8,CGTCCAATGTCAGCAGGTCAGTGAAAGCGACGTG,-0.882
9,CCTCCAAGGTCAGCAGGTCAGTGAAAGCGACGTG,1.49
10,TCTTGTAGATCAACAAGAGGTTAAGAAAGATCGA,2.15
11,GGAACGAGGGCATTCGTGTTGATAGCATGGCGAT,-0.395
12,GCTAGCAGGCCATTTCGGTCACTCAATGACGGGC,-0.633
13,TCTAGTTGGTCACGGAGGTCTCACACGACGGGTA,2.94
14,ATATGTAGGTTCGCTGGGGTCATTCAGACTAGGC,1.2
15,CCAGACAGGTGAAAGGTAACACAGTCTGGTACGC,4.72
16,CGAACTAGGTCAAGGACAATGAATCTCCGCACGC,4.46
17,CAAACTAGGTCAAACGTCAAAGTCGAGCCAACCA,8.48
18,CCTTCCGGGTCACTCCAGGTTATAGCATCGGAGT,1.22
19,ACTAGCAGGACAAGGGTCACTCAAGATTAGTCCG,5.71
20,ACTCCGAGGACAAAGGTCAGAGCTACGCCAGTGA,6.18

row,Sequence,PBM binding z-score
1,CCTAGTTGGTCAAGGGCACACACGCTATAGGTAC,0.541
2,ACTCGGAGGACAAAGGTTAGAGCTACGCCAGTGA,3.29
3,CCTAGCAGCCCAGGGTCACTCAAGCATTTCGCTT,-0.586
4,CGTCCAAGGTCATAGGAGGTCAGAGAAGACAGAT,2.71
5,CAAACTAGGTCATGAGGTCAAAGTCCGCTTCCCG,6.58
6,TCTGCTAGGTCAAAGATGGTCAGCTAATCTGCTA,2.61
7,TGAATGAGGCTATAAGATCAGGGAACGTTGCAAA,0.0907
8,CCAACTAGGTCACGAAAGGTCAAAGTCGAATGAC,5.92
9,TAGCCTAGGTCATGGGCCAATATACCACGCGAAC,1.34
10,CCTACTGGGCCATCCAGAGGTCATTGATCATATG,0.809
11,ACAGACGGGTGAGTGAAGGTAACTCAGCTGGACG,-0.296
12,CTCGAAAGCTCGGTTGAGGTGAGTATACGGATAA,-0.328
13,TTTAGCAGGCCAGAGGGTCACTCAAGAGGTACGG,1.1
14,CCTCGGAGGACCGAAGGTCAGAGCTGTCCGCTTT,-0.716
15,CGAACTAGGTAATCCAGGACAGTGAATACATTGA,0.536
16,GCGGCTAGGTCAACTGATGGTCAGCTAAAGCTCG,0.0288
17,ATCTCTAGGTAACTAGTTCAGTGAAAGAGAGGAC,0.417
18,GCATATAGGTAATACAATGTGAAAGTCCGATTGT,0.448
19,CCTTACGGGTAAAGGTTATAGCACGGGTGGTACG,2.06
20,GGAACGAGGGCAAGTTGAGAGCAGAGTTTGATGG,0.0684

# Tested on: PPARg:RXRa 90nM:30nM, anti-RXR (NR concentration 90 nM, RXRa partner concentration 30 nM)
# Assay: as above
# How it was run: as §1
row,Sequence,PBM binding z-score
1,ACAGACAGGTGAGTGAAGCTAACTCAGCTGGACG,-0.258
2,ATCTCTAGGTAACAAAGTTCAGTGAATGCCGAAC,2.42
3,ACTATTAGTAGAGACGAGGGCAACCGATAGGTTG,0.958
4,GCAGACAGGTGAAACGCCGGTAACTCAGGGTGGC,-0.552
5,ATCTCTAGGTAAGACTCAGTTCACTGAAGAACGC,0.475
6,CGTCCAAGGTCAATGCTATGTCAGTGAAAGCATT,2.95
7,CGTCCAAGGTCATAGGAGGTCAGTGAAGACAGAT,4.17
8,CGTCCAATGTCAGCAGGTCAGTGAAAGCGACGTG,-0.158
9,CCTCCAAGGTCAGCAGGTCAGTGAAAGCGACGTG,2.93
10,TCTTGTAGATCAACAAGAGGTTAAGAAAGATCGA,1.59
11,GGAACGAGGGCATTCGTGTTGATAGCATGGCGAT,0.413
12,GCTAGCAGGCCATTTCGGTCACTCAATGACGGGC,-0.697
13,TCTAGTTGGTCACGGAGGTCTCACACGACGGGTA,2.55
14,ATATGTAGGTTCGCTGGGGTCATTCAGACTAGGC,2.91
15,CCAGACAGGTGAAAGGTAACACAGTCTGGTACGC,6.42
16,CGAACTAGGTCAAGGACAATGAATCTCCGCACGC,6.15
17,CAAACTAGGTCAAACGTCAAAGTCGAGCCAACCA,9.75
18,CCTTCCGGGTCACTCCAGGTTATAGCATCGGAGT,3.15
19,ACTAGCAGGACAAGGGTCACTCAAGATTAGTCCG,7.29
20,ACTCCGAGGACAAAGGTCAGAGCTACGCCAGTGA,8.09

row,Sequence,PBM binding z-score
1,CCTAGTTGGTCAAGGGCACACACGCTATAGGTAC,1.26
2,ACTCGGAGGACAAAGGTTAGAGCTACGCCAGTGA,5.35
3,CCTAGCAGCCCAGGGTCACTCAAGCATTTCGCTT,0.325
4,CGTCCAAGGTCATAGGAGGTCAGAGAAGACAGAT,5.09
5,CAAACTAGGTCATGAGGTCAAAGTCCGCTTCCCG,8.76
6,TCTGCTAGGTCAAAGATGGTCAGCTAATCTGCTA,3.76
7,TGAATGAGGCTATAAGATCAGGGAACGTTGCAAA,-0.0194
8,CCAACTAGGTCACGAAAGGTCAAAGTCGAATGAC,8.18
9,TAGCCTAGGTCATGGGCCAATATACCACGCGAAC,2.91
10,CCTACTGGGCCATCCAGAGGTCATTGATCATATG,2.2
11,ACAGACGGGTGAGTGAAGGTAACTCAGCTGGACG,-0.268
12,CTCGAAAGCTCGGTTGAGGTGAGTATACGGATAA,-0.403
13,TTTAGCAGGCCAGAGGGTCACTCAAGAGGTACGG,2.42
14,CCTCGGAGGACCGAAGGTCAGAGCTGTCCGCTTT,0.325
15,CGAACTAGGTAATCCAGGACAGTGAATACATTGA,0.507
16,GCGGCTAGGTCAACTGATGGTCAGCTAAAGCTCG,1.44
17,ATCTCTAGGTAACTAGTTCAGTGAAAGAGAGGAC,0.722
18,GCATATAGGTAATACAATGTGAAAGTCCGATTGT,0.672
19,CCTTACGGGTAAAGGTTATAGCACGGGTGGTACG,3.73
20,GGAACGAGGGCAAGTTGAGAGCAGAGTTTGATGG,0.629
